According to PubChem BioAssay (NCI):
This is part of a sample that, as a whole, favours compounds with a hit. Of some 79,000 tested, about 15% had one in any assay. A number with no mark means an inactive call. No stated cut-off is given here; in the data, active means growth inhibition above about 70%; inactive means the rest.

Experiment: NCI Yeast Anticancer Drug Screen. Data for the rad50 strain (AID 155);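 further: 0% = growth of vehicle-only cultures of the same strain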
Conditions: S. cerevisiae rad50 strain growth inhibition; at 50.0 µM; hits give high values
How it was run: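 Inhibition values express reduced yeast growth in compound-treated cultures relative to vehicle-treated controls.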

| Compound | growth inhibition [%] |
| --- | --- |
| CC(=O)Nc1cccc2ccc([N+](=O)[O-])cc12 | 13.1 |
| NC(=S)N/N=C/c1cc([N+](=O)[O-])ccc1O | 1.95 |
| Brc1ncccn1 | 23.8 |
| Cc1ccc(C)c(CNC(=O)NC(C)(C)C)c1 | -10.2 |
| CCCCCCCCCCCCCCCCCC[N+](C)(C)Cc1c(Cl)c(Cl)c(Cl)c(Cl)c1Cl | 10.8 |
| CC1C2CC(C/C2=N/O)C1(C)C (stereo not given) | 19.7 |
| CC1(C(Cl)Cl)C=CC(=O)c2ccccc21 (stereo not given) | 37 |
| Nc1ncnc2nc(N=Nc3ccc(S(=O)(=O)O)cc3)[nH]c12 | 4.25 |
| Cc1ccc(C(C)(O)C2CC2)cc1 (stereo not given) | -11.4 |
| Cc1ccc(S(=O)(=O)OCC23CCC(CC2)CC3)cc1 | -30 |
| O=C(O)C(Cc1ccccc1)NS(=O)(=O)Cc1ccccc1 (stereo not given) | -14.1 |
| OCCCNc1ncnc2[nH]ncc12 | 7.7 |
| O=C(SCc1ccccc1)N(c1ccccc1)c1ccccc1 | -0.55 |
| CCCOC(=O)c1cccnc1C(=O)OCCC | -0.2 |
| CCOC(=O)Cn1/c(=N/N=C(\C)c2ccc([N+](=O)[O-])o2)sc2cc(Cl)ccc21 | -5.75 |
| O=C(Nc1ccc(Cl)cc1)Nc1nnc(-c2cccc(-c3nnc(NC(=O)Nc4ccc(Cl)cc4)o3)c2)o1 | 39.1 |
| CC(C)(C)CC(C)(C)N(CSc1ccc2ccccc2c1)CSc1ccc2ccccc2c1 | 20.9 |
| C#CC(C)(CC)OC(C)=O (stereo not given) | 44.3 |
| NS(=O)(=O)c1ccc(NC(=O)c2cccn3c(=O)c4ccccc4nc23)cc1 | 6.6 |
| Cc1cc2ccccc2c[n+]1CC(=O)CC([O-])(C(F)(F)F)C(F)(F)F | 2.85 |

| Compound | growth inhibition [%] |
| --- | --- |
| Brc1ccc(-c2[nH]c3ccccc3c2N=Nc2ccccc2)cc1 | 0.85 |
| C1CCC2(CC1)CCCO2 | -6.3 |
| CCOC(O)C(F)(F)F (stereo not given) | 9.2 |
| CCOC(=O)c1ccnc(F)c1 | 3.8 |
| O=C(O)c1ccccc1/C=N\N(CCO)C1=NCCN1 | 21.4 |
| OC(COc1ccc2ccccc2c1)COc1ccc2ccccc2c1 | -8.55 |
| O=C(CN1CCN(c2ccccc2)CC1)N1CCc2c([nH]c3ccccc23)C1c1cccnc1 (stereo not given) | 2.45 |
| CCc1nc(N)nc(N)c1-c1ccc2nn(-c3ccccc3)[n+]([O-])c2c1 | 4.25 |
| O=C(CCCO)c1nc2ccccc2s1 | -2.5 |
| COc1ccc2c(c1OC)C(Cc1ccccc1)N1CCc3cc4c(cc3C1C2)OCO4 (stereo not given) | 21.4 |
| CC(c1ccccc1)C1OCCO1 (stereo not given) | -7.45 |
| O=C1c2ccccc2-c2cccc3ccc(-c4ccccc4)c1c23 | 4.85 |
| O=[N+]([O-])c1ccc(NC(CO)C(O)C(O)C(O)CO)c([N+](=O)[O-])c1 (stereo not given) | 12.3 |
| CC(=O)Nc1ccc(S(=O)(=O)N=S(C)C)cc1 | -10.8 |
| CNC(=O)C(C)Oc1ccc(OCC2CCCCC2)cc1 (stereo not given) | -0.8 |
| Cc1cccc(Cl)c1NC(=O)C(Cl)Cl | 6.35 |
| COc1cc(/C=C/C=C(C(=O)O)C(=O)O)cc(OC)c1OC | -5 |
| COC(=O)C1Cc2cc3c(cc2C1=O)CCC3 (stereo not given) | -19.2 |
| CCOC(=O)Nc1ccc(C2OCCS2)cc1 (stereo not given) | 1.05 |
| CC[C@@H]1CN(C)[C@H]2Cc3c([nH]c4ccccc34)C(=O)C[C@H]1C2C(=O)OC (stereo not given in full) | 13.5 |
